Bioassay records deposited in PubChem by National Center for Advancing Translational Sciences (NCATS).
Most compounds without a hit are left out; they make up all but 18% or so of the library.
IL-1B inflam inh = inflammasome signaling inhibition, IL-1 beta readout; THP-1 LPS/ATP IL-1B secretion, AlphaLISA, 16 h; hits give low values; activity change, % at 57.5 µM; 360,000 compounds, 4.7% hits; AID 743279; in the data active = activity change below about -50%; inconclusive = mostly about -30% to -49%; note: % is set by controls: 0 for no effect and ±100 for the full control effect
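Secreted IL-1B measured by AlphaLISA bead assay after 16 h compound exposure of THP-1 cells; compounds (final up to 57.5 uM) added 1 h before LPS (250 ng/mL) and ATP (1.25 mM) stimulation; lower signal means less secretion.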
TDP1 block = blocks human tyrosyl-DNA phosphodiesterase 1; 350,000 compounds, 0.28% hits; recombinant TDP1, AlphaScreen DNA substrate cleavage; Potency, µM (highest dose often 130 µM), for inactives: top-dose activity change, negative = inhibition, most hits filed as inhibitors; note: potency is the fitted concentration of half-maximal effect; % is set by controls: 0 for no effect and ±100 for the full control effect; nearly all actives have a fitted effect of over 40% in size
Target sequence (Q9NUW8 whole entry, looked up): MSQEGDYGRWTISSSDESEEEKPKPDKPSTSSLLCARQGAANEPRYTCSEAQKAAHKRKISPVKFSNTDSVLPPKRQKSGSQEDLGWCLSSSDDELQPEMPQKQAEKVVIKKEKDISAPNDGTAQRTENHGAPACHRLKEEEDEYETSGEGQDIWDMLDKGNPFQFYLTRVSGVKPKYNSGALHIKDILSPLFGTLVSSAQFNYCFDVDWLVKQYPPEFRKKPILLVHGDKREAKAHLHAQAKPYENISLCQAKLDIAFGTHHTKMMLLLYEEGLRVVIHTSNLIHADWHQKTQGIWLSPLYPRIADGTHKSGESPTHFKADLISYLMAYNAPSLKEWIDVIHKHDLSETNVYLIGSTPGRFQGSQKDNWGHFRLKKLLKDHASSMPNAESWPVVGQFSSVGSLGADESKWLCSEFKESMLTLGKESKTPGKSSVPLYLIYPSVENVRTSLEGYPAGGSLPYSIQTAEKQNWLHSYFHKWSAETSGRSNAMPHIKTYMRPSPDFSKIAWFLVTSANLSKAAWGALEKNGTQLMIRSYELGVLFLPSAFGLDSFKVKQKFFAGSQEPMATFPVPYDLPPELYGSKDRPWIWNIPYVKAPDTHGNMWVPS
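Steps: enzyme plus compound, 15 min RT; add biotin/phosphotyrosine-FITC oligonucleotide (15 nM final), react 5 min; add donor/acceptor beads (10 ug/ml final), 10 min; read AlphaScreen. Tdp1 at 1 nM final.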
TDP1 cell noCPT = qHTS for Inhibitors of human tyrosyl-DNA phosphodiesterase 1 (TDP1): qHTS in cells in absence of CPT; DT40 Tdp1-/- hTDP1 cells, no CPT, ATP luminescence, 48 h; Potency, µM (series often up to 46.2 µM), inactives show at the top dose activity change, negative = growth inhibition, hits mostly inhibitors; 420,000 compounds, 15% hits; AID 686978, 2013; note: potency is the fitted concentration of half-maximal effect; % is set by controls: 0 for no effect and ±100 for the full control effect; nearly all actives have a fitted effect of over 55% in size
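Growth kinetics read by CellTiter-Glo luminescence after ≥48 hr at 37 °C. Cells: DT40 Tdp1-/- stably carrying human TDP1, 400 per well, compound exposure in the absence of CPT (DMSO vehicle).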
TGFb inhibitor = inhibitors of TGF-b signaling | HepG2 CAGA-GFP TGF-b/SMAD3 reporter, GFP fluorescence, 18 h; TGF-beta stimulated, 500 pg/mL final | Potency, µM (highest dose often 46.1 µM), inactives show at the highest dose activity, negative = inhibition, actives largely listed as inhibitors | 410,000 compounds, 1.2% hits; note: potency is the fitted concentration of half-maximal effect; % is set by controls: 0 for no effect and ±100 for the full control effect; nearly all actives have a fitted effect of over 65% in size
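Smad-responsive CAGA-GFP expression was quantified in HEPG2 cells exposed to compounds and 500 pg/mL final TGF-beta for 18 h at 37 degrees C; unstimulated wells defined full inhibition.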
HepG2 viability = kills HepG2 cells in TGF-b inhibitor counter-screen | HepG2 CAGA-GFP viability, ATP luminescence, 18 h | Potency, µM (highest dose often 46.1 µM), for inactives: at the top dose activity change, negative = cytotoxicity, usual class: cytotoxic | 410,000 compounds, 0.76% hits; note: potency is the fitted concentration of half-maximal effect
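CellTiter-Glo luminescence gave cytotoxicity after 18 hours at 37 degrees C. The cells were HepG2 CAGA-GFP in 1% FBS DMEM, stimulated with 500 pg/mL TGF-beta after compound addition. %Activity was normalised to no-cell wells (complete cell-killing) and DMSO (no toxicity), and curves were fitted and classified.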
DT40 TDP1 CPT = growth inhibition of DT40 Tdp1-/-;hTDP1 cells with camptothecin (screen for TDP1 inhibitors); Potency, µM (doses to about 46.2 µM), inactives show at the top dose activity change, negative = growth inhibition, hits mostly inhibitors; 420,000 compounds, 12% hits; chicken DT40 Tdp1-/-;hTDP1 cells + 20 nM CPT, ATP luminescence, 48 h; AID 686979; note: potency is the fitted concentration of half-maximal effect; % is set by controls: 0 for no effect and ±100 for the full control effect; nearly all actives have a fitted effect of over 55% in size
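Cell growth measured by CellTiter-Glo luminescence after a minimum 48 h, 37 C compound exposure with 20 nM CPT in Tdp1-knockout DT40 cells stably expressing hTDP1, seeded 400/well; qHTS titration format.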
The depositor's hits bear a star; ? = inconclusive; · = no result shown; [ ] = remark or other dose. Unless noted, calls come from the whole dose curve; as a rule, active = well fitted curve in the direction sought with a large enough effect; inconclusive = small, poorly fitted or top-dose-only effect, or another doubt; inactive = no such curve, though single readings can be large; an effect the other way counts as inactive or inconclusive.

SMILES	IL-1B inflam inh	TDP1 block	TDP1 cell noCPT	TGFb inhibitor	HepG2 viability	DT40 TDP1 CPT
C/C(=N\NC(=O)c1nnn(-c2nonc2N)c1CN1CCCCC1)c1ccccc1O	95	7%	13µM*	-26%	-16%	10µM*
Cc1cccc(C)c1Nc1c(-c2ccccc2Cl)nc2cnccn12	·	0%	21µM*	-22%	-22%	?
CCCCCCC(=O)N/N=C/c1ccc(Br)cc1	-20	3%	-26%	?	-55%	3%
COc1ccc(C(=O)/C=C/c2ccc(OCc3ccccc3)cc2)cc1CSCC(=O)O	-28	4%	2%	?	-45%	3%
Cc1cccc(N(CC(=O)NCc2ccco2)C(=O)CCC(=O)Nc2nccs2)c1C	-9	2%[0.0935 µM]	-14%	10%	-10%	19%
CC1(C)CC2=C(CO1)C(=S)NC(c1ccccc1)N2CC1CCCO1 (centres undefined)	-9	2%	?	12%	50%	-11%
CCc1ccc2oc(=O)cc(CN3CCN(Cc4ccccc4)CC3)c2c1	9	·	21µM*	11%	-1%	?
COCCCN=Cc1c(-c2ccccc2)[nH]n(-c2nc3ccccc3s2)c1=O	?	·	?	-13%	19%	26µM*
Cc1ccccc1OCC(=O)NC1CCCCCCC1	-3	3%[0.0935 µM]	?	-3%	-8%	-15%
COc1cccc(N2CCN(C(=O)c3ccc(CS(=O)Cc4ccc(C)cc4)o3)CC2)c1 (centres undefined)	-1	4%	?	2%	-8%	?
COC(=O)c1c(NC(=O)/C=C/C(=O)O)sc(C)c1-c1ccc(C(C)C)cc1	-101*	5%	21µM*	?	-97%	4.6µM*
CCN(CC)C(=O)C1=C(C)N(Cc2ccc(C(C)(C)C)cc2)C(=O)C(CC(=O)NCC2CCCCC2)C1 (centres undefined)	-82*	·	18µM*	?	-40%	13µM*
O=C(N/N=C/c1ccccn1)c1cc(-c2ccc(Cl)cc2)nc2ccccc12	-102*	11%	8.2µM*	?	-35%	3.3µM*
COc1cc(OC)c(NC(=O)CSCc2nc(-c3ccc(OC)c(OC)c3)no2)cc1Cl	·	-2%	?	0%	-11%	?
O=C(N/N=C/c1cccs1)c1[nH]ncc1Br	?	0%	0%	20%	-24%	-11%
CCOc1ccc(S(=O)(=O)N2CCN(C(=O)c3ccc(Cl)c(S(=O)(=O)N4CCOCC4)c3)CC2)cc1	-13	·	?	-27%	-14%	?
CC(=O)Nc1ccc(C(C#N)=Cc2ccc(N(C)CCC#N)cc2)cc1	-30	·	15µM*	-6%	-17%	?
Cc1ccc(C(=O)CSc2nnc(-c3ccco3)n2C)cc1	-14	-8%	16µM*	-9%	-4%	?
COc1ccc(NC(=O)c2cc(S(=O)(=O)NCC3COc4ccccc4O3)ccc2F)cc1 (centres undefined)	?	1%	?	?	-12%	?
CN(C)c1ccc(N=C/C=C2/N(C)c3ccccc3C2(C)C)cc1	-64*	14%	5.2µM*	?	-50%	7.3µM*
CC(C)CCC(CCNCc1ccccn1)c1ccc2c(c1)OCO2 (centres undefined)	?	·	?	?	16µM*	?
Cc1ccc(CN2C(=O)c3ccccc3C2c2nnnn2-c2c(C)cccc2C)cc1 (centres undefined)	-8	·	29µM*	·	·	?
CCc1ccc(-n2c(=O)c3c4c(sc3n(CC(=O)c3ccc(Cl)cc3)c2=O)CCC4)cc1	·	-3%	2.6µM*	-1%	3%	2.6µM*
O=C(COC(=O)c1ccccc1C(=O)OCC(=O)NCCc1c[nH]c2ccccc12)NCCc1c[nH]c2ccccc12	-20	6%	23µM*	-4%	-7%	?
COc1cccc(NC(=O)C2(C)CCCN2C(=O)C(C)C)c1 (centres undefined)	33	·	27%	39%	1%	0%
SMILES	IL-1B inflam inh	TDP1 block	TDP1 cell noCPT	TGFb inhibitor	HepG2 viability	DT40 TDP1 CPT
Cc1cc(C(=O)O)cc(Br)c1N	13	0%	5%	11%	4%	15%
O=C(Nc1ccc(N2CCCC2)c(Cl)c1)c1ccc2c(c1)OCCO2	-64*	·	21µM*	?	-14%	?
CC1CCCN(C(=O)C2CCN(C(=O)Nc3ccccc3)CC2)C1 (centres undefined)	13	1%	15%	4%	5%	-2%
COc1ccc(Cl)cc1Nc1nc2ccc(C(=O)c3ccccc3)cc2n2cnnc12	·	3%	-18%	-16%	12%	-12%
O=C(/C=C/c1ccccc1)c1ccc2c(c1)OCCCCO2	-78*	0%	?	-15%	-55%	-29%
O=c1oc2ccccc2c(N2CCCCC2)c1[N+](=O)[O-]	-50*	2%	16µM*	-8%	7%	16µM*
CCC(=O)N1CCC1(C)C(=O)NS(=O)(=O)c1cccc(C#N)c1 (centres undefined)	23	·	-4%	26%	4%	?
Cc1ccc([C@H]2N[C@]3(CCCN(Cc4ccc(C(F)(F)F)cc4)C3=O)[C@H]3C(=O)N(C)C(=O)[C@@H]23)cc1	9	·	13µM*	-7%	-7%	21µM*
Cc1ccc(-c2nc3c4ccccc4ccn3c2Cc2ccccc2)cc1	59	·	?	3%	9%	?
Cc1ccc(C)c(N2CCN(S(=O)(=O)c3cn(C)cn3)CC2)c1	5	0%	-12%	-1%	-8%	-3%
N#Cc1c(NC(=O)c2ccccc2)sc2c1CCCCC2	?	-8%	?	1%	-11%	3%
COc1ccc2c(CN3CCN(c4ccccc4OC)CC3)cc(=O)oc2c1	-8	·	15µM*	2%	0%	?
NNc1cc(C(=O)O)ccc1Cl	0	9%	-14%	-8%	11%	-29%
O=C(CN(c1ccc(Cl)c(C(F)(F)F)c1)S(=O)(=O)c1ccccc1)N1CCc2ccccc2C1	·	2%[12.3 µM]	16µM*	?	0%	?
